The first experiment deals with T1, ETS1 (UniProt P14921).
T1 sequence: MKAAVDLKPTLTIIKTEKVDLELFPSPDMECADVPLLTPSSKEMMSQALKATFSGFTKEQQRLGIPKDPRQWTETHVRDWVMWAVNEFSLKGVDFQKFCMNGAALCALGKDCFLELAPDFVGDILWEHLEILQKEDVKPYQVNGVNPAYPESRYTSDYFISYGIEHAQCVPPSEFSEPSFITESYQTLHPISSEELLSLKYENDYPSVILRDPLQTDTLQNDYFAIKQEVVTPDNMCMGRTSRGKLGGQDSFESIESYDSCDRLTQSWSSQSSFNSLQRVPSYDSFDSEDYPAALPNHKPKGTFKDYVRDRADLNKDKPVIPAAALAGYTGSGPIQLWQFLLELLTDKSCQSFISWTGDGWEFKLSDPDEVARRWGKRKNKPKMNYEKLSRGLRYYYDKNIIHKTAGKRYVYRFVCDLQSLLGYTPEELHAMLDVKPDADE
The experiment is described as follows: ETS1 binding intensity (PBM fluorescence), ETS1 alone (arbitrary fluorescence units); higher = stronger binding. Particulars: ETS1 concentration 1 nM; RUNX1 concentration 0 nM.
Sequence GCGCCGGTGACGGAAGTGCGGTGTTGAGCGCCGGCG displayed an ETS1 binding intensity of 2430.

For GAGGCGACCCACATCCGCTGTGCGGGGGCAACTGCA, the ETS1 binding intensity amounted to 957.

Regarding CTTTGTTGAAAAGGATGTGGTCATCTGATCTTGCTG, the ETS1 binding intensity worked out at 1070.

Turning to GGACAAAACATCATAGGAAGTGGGTTTTGGGGTGAG, the ETS1 binding intensity was 1500.

For AGTGTCCGCCGCTTCCTGGTTGCGGGTCAGCGCCCA, the ETS1 binding intensity was 629.

Regarding TCATTTCCTCTGGTGTTATTGTGTTGTGGTTTTAAG, the ETS1 binding intensity stood at 417.

As for TATTCATGACATCCTGTCGGGCTTGTGGGCTGCGTA, the ETS1 binding intensity turned out to be 1020.

In the case of AACAACTGACCGGACAGAACACAGCCACAAAACACG, the ETS1 binding intensity turned out to be 606.

As for CCCAGGCTTCCGGGTTGAATATGTGGGCTGAGGCGA, the ETS1 binding intensity was found to be 455.

Turning to GAAGGTTGTAGAGGAAGTGGTTTGTTCTTCCTCCTG, the ETS1 binding intensity worked out at 2670.

The sequence CAAGAGGAACCGGAACTTTGGAAACCACATTCTTAT returned an ETS1 binding intensity of 1400.

In turn, CAGCTCTCTCGCTTCCTGTGGTGTAAACATGAAGCA yielded an ETS1 binding intensity of 1570.

Sequence CAGACAGGAGGCGGATGTGGGTGGCGCAGAATGAGC gave an ETS1 binding intensity of 1820.

Sequence TTTGAGCGGGCAGGATGTGGTGACAATGATACTGCA displayed an ETS1 binding intensity of 4280.

GTCGTCCCGGAAACCGGGATGCGGTTATCAGAGCGA yielded an ETS1 binding intensity of 1860.

The sequence ATGTACATAGATACAGGATGTGGGTTTGTTACAAAG came in with an ETS1 binding intensity of 7940.

For TGACATTTCCGGCCCCACCTCGGCCCGCAGCGCCGC, the ETS1 binding intensity came out at 1180.

In turn, TCGTGTTCTCTTCCGTTCTGTGGTAGCTTTTTGGTA gave an ETS1 binding intensity of 655.

As to CTGAAAAACCGGAAGTGGGTGGTTTGAAACGTAAAT, the ETS1 binding intensity stood at 18000.

For another experiment, the target named is RUNX1 (UniProt Q01196). The experiment is described as follows: RUNX1 binding intensity (PBM fluorescence), RUNX1 alone (arbitrary fluorescence units); higher = stronger binding. The following applies: RUNX1 concentration 2 nM; ETS1 concentration 0 nM. The method, then: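 Cooperative gcPBM on 36-bp genomic probes with neighbouring ETS1 and RUNX1 sites. Recombinant human RUNX1 (2 nM) was incubated alone or with ETS1 (25 nM) and detected with anti-RUNX1 antibody plus Alexa488 secondary. Values are medians over 4 replicate spots; the RUNX1+ETS1 data were normalised to the RUNX1-only data. The probes sit in constant array flanks that are not printed.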
RUNX1, sequence (Q01196 whole entry): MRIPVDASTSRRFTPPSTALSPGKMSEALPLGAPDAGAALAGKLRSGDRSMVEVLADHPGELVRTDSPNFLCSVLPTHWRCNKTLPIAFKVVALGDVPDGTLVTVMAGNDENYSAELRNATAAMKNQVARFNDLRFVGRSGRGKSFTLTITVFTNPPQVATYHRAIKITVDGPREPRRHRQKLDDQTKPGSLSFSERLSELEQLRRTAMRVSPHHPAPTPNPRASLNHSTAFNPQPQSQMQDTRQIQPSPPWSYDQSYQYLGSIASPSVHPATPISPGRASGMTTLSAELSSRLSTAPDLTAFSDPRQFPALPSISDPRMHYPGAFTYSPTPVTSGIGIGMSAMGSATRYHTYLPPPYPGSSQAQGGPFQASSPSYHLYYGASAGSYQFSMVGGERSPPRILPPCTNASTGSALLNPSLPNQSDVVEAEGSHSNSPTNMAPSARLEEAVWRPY
With TGGCTTTGCAGAAGGAAGCTGTGGTTTCTGGTCTTC, the RUNX1 binding intensity was determined as 869.

For CAGGGTGTCGGCTTCCGGCGGTTGCCCACTTTCGGC, the RUNX1 binding intensity was 763.

In the case of ATGGTGTAGAGAGGATGTGGGCTTTAAGGTCAGAGA, the RUNX1 binding intensity is 706.

GGCCCAGGAAAGAGGCAGGGGTGCGGTTTCCCTCCG: the RUNX1 binding intensity came to 1060.

Take CAGGTGTTCAGGAAACAAAACCACAGACTTTTTCAC: the RUNX1 binding intensity was 4690.

ATGGGGAACGGGAAATACGGCGGGAACCACAATCGC displayed an RUNX1 binding intensity of 777.

Take CGAAGCCAGGAAATAAGGATAAACCACAGAAAGAAA: the RUNX1 binding intensity was found to be 1260.

As to ACGTCTGTTTCCTGTGATTGAAACCGCAAGAAGAAG, the RUNX1 binding intensity was 4510.

As to GCCTCCTCAGGAAATTGCCCAAAATAGCCACATGTC, the RUNX1 binding intensity turned out to be 1090.

Turning to TAAATGTTTCCTAAAAGCTCTTTCATAAACCACAGT, the RUNX1 binding intensity was 970.

AACAAAGAGAGAGGAAGTGGGTTGGGCGGGGGGGGT yielded an RUNX1 binding intensity of 1010.

Sequence CTTATCTTCTTCCTGTGAGCTGTGTGTGGGTGGCTC had an RUNX1 binding intensity of 942.

On to GACCACTTCCTTTCTGTGTTTTGTGGTTTCACAACT, for which the RUNX1 binding intensity came to 2430.

Sequence GGTCCGGAAACGATTCTGGACCTGCGGGTATATCCA showed an RUNX1 binding intensity of 776.

Sequence GATCCCCCTCCTCCATCCTGTGGCTTCGGGTTGCCG yielded an RUNX1 binding intensity of 819.

For GGAGAGTTGACTTCCGGCGGCTTGTGGGAGTGCTGG, the RUNX1 binding intensity stood at 771.

On to GCTTCTTCCGGCCGGGCCGAGAGGTGGTTACATTCG, for which the RUNX1 binding intensity turned out to be 792.

Sequence TGGTTAGGGAGAGGGGGATGTGGTTAGGGTGAGGGA had an RUNX1 binding intensity of 1110.

As to GGGCCCGGGCCAGGAAGTGGTTTTGCAGAGGTGTTT, the RUNX1 binding intensity was determined as 763.

In turn, TGCTCAAATGCAGGATGTGGTCTGAGAGTTTCTCCT displayed an RUNX1 binding intensity of 693.

Take AGCTGCAGTTGGGCAGGAAACCACAATGTCGAAGAC: the RUNX1 binding intensity came to 1320.

Sequence GCGCCGGTGACGGAAGTGCGGTGTTGAGCGCCGGCG returned an RUNX1 binding intensity of 758.

For GAGGCGACCCACATCCGCTGTGCGGGGGCAACTGCA, the RUNX1 binding intensity was determined as 729.

In the case of CTTTGTTGAAAAGGATGTGGTCATCTGATCTTGCTG, the RUNX1 binding intensity was 864.

With GGACAAAACATCATAGGAAGTGGGTTTTGGGGTGAG, the RUNX1 binding intensity amounted to 761.

Turning to AGTGTCCGCCGCTTCCTGGTTGCGGGTCAGCGCCCA, the RUNX1 binding intensity was 824.

Regarding TCATTTCCTCTGGTGTTATTGTGTTGTGGTTTTAAG, the RUNX1 binding intensity was 1580.

Consider TATTCATGACATCCTGTCGGGCTTGTGGGCTGCGTA, for which the RUNX1 binding intensity is 704.

AACAACTGACCGGACAGAACACAGCCACAAAACACG: the RUNX1 binding intensity came to 936.

Regarding CCCAGGCTTCCGGGTTGAATATGTGGGCTGAGGCGA, the RUNX1 binding intensity is 819.

As to GAAGGTTGTAGAGGAAGTGGTTTGTTCTTCCTCCTG, the RUNX1 binding intensity was 837.

In turn, CAAGAGGAACCGGAACTTTGGAAACCACATTCTTAT registered an RUNX1 binding intensity of 911.

As to CAGCTCTCTCGCTTCCTGTGGTGTAAACATGAAGCA, the RUNX1 binding intensity stood at 964.

Take CAGACAGGAGGCGGATGTGGGTGGCGCAGAATGAGC: the RUNX1 binding intensity turned out to be 688.

The sequence TTTGAGCGGGCAGGATGTGGTGACAATGATACTGCA returned an RUNX1 binding intensity of 750.

On to GTCGTCCCGGAAACCGGGATGCGGTTATCAGAGCGA, for which the RUNX1 binding intensity was determined as 1000.

For the sequence ATGTACATAGATACAGGATGTGGGTTTGTTACAAAG, the RUNX1 binding intensity was 746.

Sequence TGACATTTCCGGCCCCACCTCGGCCCGCAGCGCCGC showed an RUNX1 binding intensity of 955.

As to TCGTGTTCTCTTCCGTTCTGTGGTAGCTTTTTGGTA, the RUNX1 binding intensity was determined as 1470.

Sequence CTGAAAAACCGGAAGTGGGTGGTTTGAAACGTAAAT came in with an RUNX1 binding intensity of 776.

Another experiment has as its target T1, ETS1. In words: ETS1 binding intensity (PBM fluorescence) in presence of RUNX1, normalised to ETS1-only experiment (arbitrary fluorescence units); higher = stronger binding. Particulars: ETS1 concentration 1 nM; RUNX1 concentration 25 nM.
Turning to TGGCTTTGCAGAAGGAAGCTGTGGTTTCTGGTCTTC, the ETS1 binding intensity came out at 3340.

For the sequence CAGGGTGTCGGCTTCCGGCGGTTGCCCACTTTCGGC, the ETS1 binding intensity came out at 1090.

As to ATGGTGTAGAGAGGATGTGGGCTTTAAGGTCAGAGA, the ETS1 binding intensity was 1690.

In the case of GGCCCAGGAAAGAGGCAGGGGTGCGGTTTCCCTCCG, the ETS1 binding intensity is 761.

CAGGTGTTCAGGAAACAAAACCACAGACTTTTTCAC: the ETS1 binding intensity was determined as 2370.

As to ATGGGGAACGGGAAATACGGCGGGAACCACAATCGC, the ETS1 binding intensity came to 1700.

As to CGAAGCCAGGAAATAAGGATAAACCACAGAAAGAAA, the ETS1 binding intensity is 3180.

On to ACGTCTGTTTCCTGTGATTGAAACCGCAAGAAGAAG, for which the ETS1 binding intensity came to 2250.

As to GCCTCCTCAGGAAATTGCCCAAAATAGCCACATGTC, the ETS1 binding intensity amounted to 667.

On to TAAATGTTTCCTAAAAGCTCTTTCATAAACCACAGT, for which the ETS1 binding intensity was found to be 669.

In the case of AACAAAGAGAGAGGAAGTGGGTTGGGCGGGGGGGGT, the ETS1 binding intensity came to 1990.

For the sequence CTTATCTTCTTCCTGTGAGCTGTGTGTGGGTGGCTC, the ETS1 binding intensity is 397.

Regarding GACCACTTCCTTTCTGTGTTTTGTGGTTTCACAACT, the ETS1 binding intensity was 1650.

Turning to GGTCCGGAAACGATTCTGGACCTGCGGGTATATCCA, the ETS1 binding intensity is 1350.

On to GATCCCCCTCCTCCATCCTGTGGCTTCGGGTTGCCG, for which the ETS1 binding intensity was determined as 420.

In the case of GGAGAGTTGACTTCCGGCGGCTTGTGGGAGTGCTGG, the ETS1 binding intensity was found to be 2640.

Regarding GCTTCTTCCGGCCGGGCCGAGAGGTGGTTACATTCG, the ETS1 binding intensity is 700.

As for TGGTTAGGGAGAGGGGGATGTGGTTAGGGTGAGGGA, the ETS1 binding intensity was found to be 3960.

In the case of GGGCCCGGGCCAGGAAGTGGTTTTGCAGAGGTGTTT, the ETS1 binding intensity was 7660.

Take TGCTCAAATGCAGGATGTGGTCTGAGAGTTTCTCCT: the ETS1 binding intensity was 6550.

Regarding AGCTGCAGTTGGGCAGGAAACCACAATGTCGAAGAC, the ETS1 binding intensity is 5770.

GCGCCGGTGACGGAAGTGCGGTGTTGAGCGCCGGCG: the ETS1 binding intensity worked out at 3070.

Consider GAGGCGACCCACATCCGCTGTGCGGGGGCAACTGCA, for which the ETS1 binding intensity was 1270.

With CTTTGTTGAAAAGGATGTGGTCATCTGATCTTGCTG, the ETS1 binding intensity was 3320.

Take GGACAAAACATCATAGGAAGTGGGTTTTGGGGTGAG: the ETS1 binding intensity amounted to 2950.

With AGTGTCCGCCGCTTCCTGGTTGCGGGTCAGCGCCCA, the ETS1 binding intensity stood at 704.

As to TCATTTCCTCTGGTGTTATTGTGTTGTGGTTTTAAG, the ETS1 binding intensity came to 1560.

For TATTCATGACATCCTGTCGGGCTTGTGGGCTGCGTA, the ETS1 binding intensity stood at 1590.

As for AACAACTGACCGGACAGAACACAGCCACAAAACACG, the ETS1 binding intensity turned out to be 544.

On to CCCAGGCTTCCGGGTTGAATATGTGGGCTGAGGCGA, for which the ETS1 binding intensity came out at 415.

With GAAGGTTGTAGAGGAAGTGGTTTGTTCTTCCTCCTG, the ETS1 binding intensity amounted to 4070.

Regarding CAAGAGGAACCGGAACTTTGGAAACCACATTCTTAT, the ETS1 binding intensity is 4800.

CAGCTCTCTCGCTTCCTGTGGTGTAAACATGAAGCA: the ETS1 binding intensity turned out to be 1400.

With CAGACAGGAGGCGGATGTGGGTGGCGCAGAATGAGC, the ETS1 binding intensity worked out at 2250.

With TTTGAGCGGGCAGGATGTGGTGACAATGATACTGCA, the ETS1 binding intensity turned out to be 8140.

In the case of GTCGTCCCGGAAACCGGGATGCGGTTATCAGAGCGA, the ETS1 binding intensity worked out at 7110.

ATGTACATAGATACAGGATGTGGGTTTGTTACAAAG: the ETS1 binding intensity is 24400.

Turning to TGACATTTCCGGCCCCACCTCGGCCCGCAGCGCCGC, the ETS1 binding intensity worked out at 1170.

Regarding TCGTGTTCTCTTCCGTTCTGTGGTAGCTTTTTGGTA, the ETS1 binding intensity is 557.

Regarding CTGAAAAACCGGAAGTGGGTGGTTTGAAACGTAAAT, the ETS1 binding intensity is 20800.
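Wherever RUNX1 binding intensity (PBM fluorescence), RUNX1 alone is given: Full-length recombinant human RUNX1 bound to double-stranded 36-bp genomic probes on a high-density microarray, scored as Alexa488 fluorescence per spot via anti-RUNX1 antibody, median of four replicate spots.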
